Autofluor 339: intrinsic fluorescence of library compounds, ex339/em460 – biochemical, MLSMR library, data from DPM-DC assay, artefact control, profiling panel | compound autofluorescence, ex339/em460 nm, NADH buffer; stronger effect = higher value; 1 = no-compound wells, NADH background | fluorescence fold increase at 10 µM | actives 5.5% (n = 65,000) | AID 709;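 active = at 10 µM, mean starting fluorescence two-fold or more over control wells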;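 note: signal is the first read of a kinetic run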
MK inhibit: blocks S. pneumoniae mevalonate kinase; purified MK, PK/LDH-coupled NADH absorbance 340 nm; inhibition, % at 10 µM; actives 0.48% (n = 65,000); AID 555;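 active = ranked among the strongest by inhibition in the single 10 µM screen, a fixed top-ranked set picked for dose follow-up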
Abs 340nm: absorbance at 340 nm | compound absorbance at 340 nm, fold over control | 65,000 tested, under 10 active | AID 708 | fold change at 10 µM;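 active = at 10 µM dose, initial 340 nm absorbance at least 2 fold that of control wells; inactive = change under 2 fold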;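 note: initial absorbance extrapolated from kinetic A340 decline of NADH oxidation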
NADH coupling: blocks coupling enzymes of NAD/NADH assays | IC50, µM (highest dose often 10 µM), for the others: top-dose inhibition | actives 0.02% (n = 65,000) | AID 774 | coupled PK/LDH NADH assays, four targets;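 active = single-dose screening hits from any of four coupled enzyme assays that gave an IC50 when retested across doses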;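 note: the DPM-DC format reads NADH fluorescence rather than 340 nm absorbance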
PMK inhibit: inhibitors of Streptococcus pneumoniae phosphomevalonate kinase; purified PMK, PK/LDH-coupled NADH absorbance 340 nm; AID 539; actives 0.49% (n = 65,000); inhibition, % at 10 µM;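 active = top-ranked compounds by inhibition in the single 10 µM screen, taking a fixed number of the strongest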;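 note: 0% = full reaction with DMSO carrier and 100% = background rate without enzyme reaction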
Spn DPM-DC inh: S. pneumoniae DPM-DC inhibition. purified DPM-DC, PK/LDH coupled NADH fluorescence. calls only at 10 µM. actives 0.49% (n = 65,000). AID 556;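 active = the 320 compounds with the highest percent inhibition in the single-dose primary screen, excluding strongly autofluorescent ones, cut at about 32% in these data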;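 note: kinetic rate of NADH fluorescence loss reporting ADP formed by the decarboxylase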
* marks the source's active call; other numbers are inactive results; i = inactive; nt = not tested or not shown; + = active, no number. An excerpt weighted towards active compounds, which were near 6.8% of everything screened.

SMILES	Autofluor 339	MK inhibit	Abs 340nm	NADH coupling	PMK inhibit	Spn DPM-DC inh
Cc1nn(Cc2ccccc2)c2c1C(c1ccncc1)C(C#N)=C(N)O2 (configuration not stated)	1.05	8.0	0.98	4.0%	31.0*	i
CCCCCNC(=O)CCCCn1c(=O)[nH]c2cc(OCC)c(OCC)cc2c1=O	2.13*	9.0	1.04	5.0%	6.0	i
COc1ccc(C(c2nnnn2Cc2cccs2)N2CCN(c3ccc(F)cc3)CC2)cc1OC (configuration not stated)	1.13	5.0	0.99	6.0%	12.0	i
CCc1nnc(NC(=O)CSc2nccn2-c2cc(C)cc(C)c2)s1	1.05	9.0	1.06	4.0%	0.0	i
Cn1c(=O)c2nc(-c3ccc(Cl)cc3Cl)oc2c2ccccc21	2.04*	6.0	1.1	4.0%	1.0	nt
Cc1ccc2[nH]c(C(=O)O)c(NC(=O)CN3CCN(c4cccc(C)c4C)CC3)c2c1	1.12	10.0	1	9.0%	9.0	i
CCOCCCN1C(=O)CN(C2CCCCC2)C(=O)C1c1ccc(OC)c(OC)c1 (configuration not stated)	0.94	0.0	1	8.0%	20.0	i
CCOC(=O)Nc1ccc2c(c1)N(C(=O)N(CC)CC)c1ccccc1CC2	1.14	0.0	1.04	3.0%	9.0	i
N#Cc1c(N)oc(-c2ccco2)c1-c1ccco1	2.11*	0.0	1.11	5.0%	10.0	nt
Nc1ccc2oc(-c3ccccn3)nc2c1	1.12	0.0	1.12	4.0%	11.0	i
Cc1ccc2cc(-c3noc(C4CCCO4)n3)c(=O)[nH]c2c1 (configuration not stated)	2.21*	0.0	1.09	0.0%	0.0	nt
CCc1cc2c(=O)c(-n3cnc4ccccc43)coc2cc1O	4.22*	2.0	1.12	8.0%	13.0	nt
CCC(=O)Nc1ccc2oc(-c3ccccc3Br)nc2c1	1.9	8.0	1.03	7.0%	6.0	i
COC(=O)c1cc2c(=O)n3ccccc3nc2n(Cc2cccnc2)c1=N	3.7*	6.0	1.05	4.0%	2.0	nt
CC(=O)Nc1nnc(-c2ccc3c(c2)CCCC3)o1	0.81	5.0	1.03	11.0%	10.0	i
COc1ccc(OC)c(-c2cc(C(=O)Nc3cc(C)on3)no2)c1	2.75*	0.0	1	7.0%	12.0	i
Cc1ccc(NC(=O)CC2SC3=NCCCN3C2=O)c(C)c1 (configuration not stated)	1.09	8.0	1.01	8.0%	7.0	i
Cc1cc(C(F)F)n2ncc(C(=O)NCc3ccccc3C(F)(F)F)c2n1	1.23	5.0	1.03	9.0%	21.0	i
CCn1ncc(Br)c1C(=O)Nc1nccs1	1.04	9.0	1.01	4.0%	2.0	i
Cn1c(=O)c2sccc2n2c(CCCC(=O)NCc3ccc4c(c3)OCO4)nnc12	1.1	1.0	1.03	6.0%	15.0	i
O=C(O)c1ccc2cc[nH]c2c1	1.15	9.0	1	8.0%	10.0	i
CCc1ccc2[nH]c(=O)c(CN(Cc3ccccc3)Cc3nnnn3Cc3ccco3)cc2c1	1.22	9.0	1.04	4.0%	3.0	i
COCC(C)NC(=O)c1ccccc1OC(C)=O (configuration not stated)	2.03*	10.0	1.01	10.0%	4.0	i
CCOc1ccc(-c2cc(C(=O)NCCCN3CCN(CC)CC3)c3ccccc3n2)cc1	5.19*	0.0	1.09	4.0%	8.0	nt
C=CCNC(=O)C(C#N)c1nc2ccccc2nc1N1CCCCCC1 (configuration not stated)	2.27*	0.0	1.03	0.0%	0.0	nt
SMILES	Autofluor 339	MK inhibit	Abs 340nm	NADH coupling	PMK inhibit	Spn DPM-DC inh
CC(=O)c1cccc(S(=O)(=O)NCC(c2ccco2)N2CCCCC2)c1 (configuration not stated)	1.04	0.0	0.99	3.0%	9.0	i
Cc1oc2c(CN(C)C)c(O)ccc2c(=O)c1-c1ccc2ccccc2n1	1.15	4.0	1.18	1.0%	0.0	i
Cc1nc2oc3c(NCc4ccccn4)ncnc3c2c2c1COC(C)(C)C2	1.86	0.0	1	5.0%	3.0	+
CCCc1nc(-c2cc3ccc(C)cc3[nH]c2=O)no1	2.23*	7.0	1.07	7.0%	6.0	nt
CCCCS(=O)(=O)Nc1ccc(Cc2ccncc2)cc1	1.14	5.0	1.02	4.0%	7.0	i
CCOc1ccc(Nc2oc(-c3ccco3)nc2C#N)cc1	1.31	9.0	1.08	3.0%	0.0	i

Bioassay records deposited in PubChem BioAssay by SRMLSC.
